Here are results for 65 compounds from PubChem BioAssay AID463173 (ICCB-Longwood Screening Facility, Harvard Medical School, 2010).

Structures are written as SMILES. Among all 52,000 compounds or so, about 1,700 (3.3%) were called active. The sample holds actives, similar compounds and a random draw of the others, so the mix is not that of the screen. Rule as the data show it: active = survival mostly below about 52% (no sharp cut-off); inactive = mostly above about 56%.

In the test the test system is Wild type. The test can be described thus: growth inhibition of S. aureus wild type versus tarO mutant, primary screen, teichoic acid synthesis inhibitors, RN4220, OD600 (AID 463173). Conditions: S. aureus RN4220 wild type/DeltatarO growth, OD600, 18 h, stronger effect = lower value, screened at 18.75 µg/mL (by protocol).
As to `COc1ccc(-c2nc3c4ccccc4n(CC(=O)N4CCN(c5ccccc5F)CC4)c(=O)n3n2)cc1`, the survival was 91% (inactive).

For `Clc1ccc(CCNC(c2nnc(-c3ccccc3)o2)c2ccccc2Cl)cc1` (stereo not given), the survival is 3% (active).

For `CCOc1ccc(C(=O)NCC(c2ccco2)S(=O)(=O)c2ccc(C)cc2)cc1` (stereo not given), the survival was 85% (inactive).

As to `COc1ccc(-c2nsc(NC(=O)C(C)Oc3ccc(Cl)c(C)c3)n2)cc1` (stereo not given), the survival was 67% (inactive).

Consider `COc1ccc(-c2noc(COc3cc(C)ccc3C)n2)cc1OC`, for which the survival is 0% (active).

Turning to `Cc1ccc(CN2c3ccccc3-c3nc(SCC(=O)Nc4c(C)cc(C)cc4C)ncc3S2(=O)=O)cc1`, the survival was 133% (inactive).

On to `CCN(CCCNC(=O)CN1N=C(c2ccc(C)cc2)CCC1=O)c1ccccc1`, for which the survival is -2% (active).

Take `NS(=O)(=O)c1cccc(S(N)(=O)=O)c1`: the survival is 117% (inactive).

`Fc1ccc(CSc2nncn3c2cc2occc23)c(Cl)c1`: the survival was 88% (inactive).

As to `CCOc1ccccc1NC(=O)C(NS(=O)(=O)c1ccc2c(c1)CCC(=O)N2)c1ccccc1` (stereo not given), the survival is 76% (inactive).

As to `O=c1cc(O)c2ccccc2[nH]1`, the survival was 135% (inactive).

Regarding `COc1ccc(N(CC(=O)N2CCN(c3cccc(Cl)c3)CC2)S(=O)(=O)c2c(C)noc2C)cc1`, the survival was 84% (inactive).

With `Cc1ccc(CN2C(=O)C(O)(c3c[nH]c4ccccc34)c3cc(Cl)ccc32)cc1` (stereo not given), the survival is -11% (active).

Take `CCC(=O)C1=C(c2cccc([N+](=O)[O-])c2)N(C(=O)CC)n2c(nnc2-c2ccccc2)S1`: the survival was 0% (active).

For the compound `Cc1oc2ccc(O)c(CN3CCCC(C)C3)c2c1C(=O)Nc1ccccc1` (stereo not given), the survival is 91% (inactive).

On to `Cc1cccc(-c2noc(-c3ccc(NCc4cccnc4)c([N+](=O)[O-])c3)n2)c1`, for which the survival was 81% (inactive).

Take `Cc1ccc(O)c(C(CC(=O)NCC2(c3ccccc3)CCCC2)c2ccccc2)c1` (stereo not given): the survival was 6% (active).

On to `CCOC(=O)c1cnc2c(C)cc(C)cc2c1Nc1ccc(N2CCOCC2)cc1`, for which the survival was 15% (inactive).

Take `N#Cc1c(N2CCOCC2)nc(N2CCOCC2)c2c1CCN(Cc1ccccc1)C2`: the survival is 112% (inactive).

`CCSC(=C(C#N)C#N)c1cc2c([nH]1)CCCC2`: the survival is 116% (inactive).

As for `CC(C)(C)OC(=O)N1CCC(c2c(C(=O)Nc3ccc4c(c3)OCCO4)cnn2-c2ccc(F)cc2)CC1`, the survival was 69% (inactive).

In the case of `Nc1n[nH]c(CCc2ccccc2)n1`, the survival is 121% (inactive).

On to `Cc1ccc(C(=O)NCCc2csc(-c3cccc(F)c3)n2)cc1C`, for which the survival is 78% (inactive).

As to `COc1ccc(C)cc1NC(=O)C(=O)NCC1(c2ccccc2)CCCC1`, the survival is 94% (inactive).

Turning to `COc1ccc(-c2cc3nc(C)c(CCC(=O)N4CCN(c5ccc(F)cc5)CC4)c(C)n3n2)c(OC)c1`, the survival was 85% (inactive).

With `Cc1oc2ccc(O)c(CN3CCN(C)CC3)c2c1C(=O)Nc1cccc(C(F)(F)F)c1`, the survival is 92% (inactive).

On to `Cc1ccc(NC(=O)Cn2c(=O)n(Cc3ccccc3)c(=O)c3sc4ccccc4c32)cc1`, for which the survival was 93% (inactive).

In the case of `CCN1C(=O)C(O)(C(C)C(=O)c2ccccc2)c2ccccc21` (stereo not given), the survival is 111% (inactive).

Turning to `Cc1cccc(NC(=O)c2ccccc2)n1`, the survival is 107% (inactive).

On to `Cc1ccccc1-c1nc(CS(=O)(=O)CC(=O)NCCCc2ccccc2)c(C)o1`, for which the survival was 138% (inactive).

With `CCCOc1ccc(NC(=O)CC2C(=O)N(c3ccc(F)cc3)C(=O)N2CC(C)C)cc1` (stereo not given), the survival is 75% (inactive).

Consider `COc1ccc(CN(CCC(c2ccc3c(c2)OCO3)c2ccccc2OC)C(C)=O)cc1` (stereo not given), for which the survival was 8% (active).

On to `O=C(CSc1nccn1Cc1ccccc1)Nc1nc2ccccc2s1`, for which the survival was 121% (inactive).

Take `COc1ccc(C)cc1NC(=O)Nc1cccc(OCc2cc(=O)n3ccc(C)cc3n2)c1`: the survival is 73% (inactive).

As for `COc1ccc(-c2nc3ccccc3n3c(-c4ccccc4)c4c(=O)n(C)c(=O)n(C)c4c23)cc1`, the survival was 80% (inactive).

In the case of `COC(=O)c1c(NC(=O)Cc2coc3cc(C)ccc23)sc2c1CCC2`, the survival was 106% (inactive).

For `CN(C)CCCNc1cc(N2CCN(C3CCCCC3)CC2)c2noc3c2c1C(=O)c1ccccc1-3`, the survival was 72% (inactive).

For the compound `CSc1ccc(/C=C/c2nc3ccccc3n2S(=O)(=O)c2cccc(Cl)c2)cc1`, the survival is 66% (inactive).

With `CCOc1ccc(NC(=O)C2CCCN(c3ccc(Sc4ccc(C)cc4)nn3)C2)cc1` (stereo not given), the survival was 16% (active).

Regarding `CCN(CC)c1ccc(C2Nc3ccccc3-c3cc(C)nn32)cc1` (stereo not given), the survival was -1% (active).

As for `Cc1ccc(NC(=O)c2cc(S(=O)(=O)NCCC3=CCCCC3)ccc2F)cc1C`, the survival is -3% (active).

With `COc1ccccc1N1CCN(CC(O)COc2ccc(C)cc2C(C)(C)C)CC1` (stereo not given), the survival is 2% (active).

For the compound `Cc1c(C(=O)NCc2ccccc2Cl)sc2nc[nH]c(=O)c12`, the survival was 82% (inactive).

Regarding `CCOc1ccc(Nc2nn(-c3ccc(OC(F)(F)F)cc3)nc2C(C)=O)cc1`, the survival is 123% (inactive).

`CCc1ccccc1Nc1ncnc2c1nc1n2CCCC1`: the survival is 71% (inactive).

As to `COCCNC(=O)CN1C(=O)CCn2nc(-c3cn(C)c4ccccc34)cc21`, the survival is 64% (inactive).

Regarding `Cn1cc(S(=O)(=O)c2cccc(Cl)c2)c(=O)c2cc(F)c(N3CCN(c4ccc(F)cc4)CC3)cc21`, the survival was 81% (inactive).

As for `CCn1c(C(=O)NCc2ccc(OC)cc2)cc2sc(Cl)cc21`, the survival was 37% (inactive).

Regarding `Cc1ccc(NC(=O)N2CCC(CN3CCC(C)CC3)CC2)cc1F`, the survival was 82% (inactive).

`O=S(=O)(c1ccc(Cl)cc1)c1nc(-c2ccccc2Br)oc1NCc1ccccc1`: the survival is 96% (inactive).

Consider `O=C(COCc1cc(-c2cccs2)on1)N1CCN(c2ccc(F)cc2)CC1`, for which the survival is 73% (inactive).

Take `CCCN(C(=O)c1c(C)oc2ncn(CC(C)C)c(=O)c12)c1ccccc1C`: the survival was 59% (inactive).

As for `CCCOc1ccc(CN2C(=O)C(=O)c3cccc(C)c32)cc1`, the survival is 38% (inactive).

Regarding `Cc1cn(C)c(CC(=O)N2CCN(c3cccc(Cl)c3)CC2)c1C(=O)O`, the survival is 78% (inactive).

As to `Cc1ccc(NCc2cccn2-c2nnc(N3CCCCCC3)s2)cc1`, the survival was 77% (inactive).

In the case of `COc1ccc(C(=O)N2c3ccccc3C(C)(c3ccc(Cl)cc3)CC2(C)C)cc1` (stereo not given), the survival is 6% (active).

With `COc1cccc(C(=O)N(Cc2ccco2)c2ccccn2)c1`, the survival is 103% (inactive).

Regarding `Cc1ccc2nc(Cl)c3cc(C(=O)N(C)C4CCCCC4)sc3c2c1`, the survival was 35% (inactive).

As to `COc1ccc(OC)c(C2NC(=O)NC(C)=C2C(=O)Nc2ccc(F)cc2)c1` (stereo not given), the survival was 81% (inactive).

For `COc1cc2ncc3c(-c4ccccc4)nn(CC(=O)NC4CCCCC4)c3c2cc1OC`, the survival was 79% (inactive).

`CCC(C(=O)Nc1cc(F)ccc1F)n1nc(-c2cc(C)ccc2C)ccc1=O` (stereo not given): the survival was 75% (inactive).

In the case of `O=C(Nc1ccc(NC(=O)c2cccs2)cc1)c1ccc(Cl)cc1`, the survival is 81% (inactive).

In the case of `COc1ccc(CCNC(=O)C2COc3ccccc3C2)cc1OC` (stereo not given), the survival is 59% (inactive).

Turning to `Cc1ccc(C(c2sc3nc(-c4ccco4)nn3c2O)N2CCOCC2)cc1` (stereo not given), the survival was 77% (inactive).

For the compound `Cc1cccc(CNC(=O)CCn2ccc3cc(S(=O)(=O)N4CCCC4)ccc32)c1`, the survival was 76% (inactive).
